# Active and inactive are the calls of the source.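 The calls were made as follows, unless noted: active = compound raises insulin release from rat beta cells at 5 mM glucose, no numeric limit stated; inactive = the rest.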
# Tests used:
# [1] = stimulators of insulin release from INS-1E, primary screen, cell-based, 5 mM glucose, NPC library (AID 1117329); conditions: rat INS-1E insulin secretion, at 10 µM, stronger effect = higher value
# [2] = growth inhibition of GSK3B-pretreated HCT116 cells – cell-based, CellTiter-Glo, 0.2 to 20 µM (AID 1117336;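 active = compounds lowering colon cancer cell viability after pretreatment blocking the GSK3B kinase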); conditions: HCT116 viability after GSK3B inhibitor, at 20 µM, stronger effect = higher value
# [3] = inhibition of endothelial tube formation, primary screen, imaging, VEGF stimulated, CD31 staining, tube area, NPC library (AID 1117340;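 active = compound that reduces growth-factor-driven endothelial tube area in a mixed cell culture, no cutoff stated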); conditions: VEGF-stimulated ADSC/ECFC co-culture, at 10 µM, stronger effect = higher value
# [4] = GLP1 release stimulators, primary, NCI-H716, NPC library (AID 1117341;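 active = compound raises GLP1 secretion from the human gut endocrine cells, with no numeric limit stated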); conditions: NCI-H716 cells, at 10 µM, stronger effect = higher value
# [5] = HCT116 colon cancer cell growth inhibition, primary screen, CellTiter-Glo luminescence, NPC library (AID 1117342;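 active = compounds that lower survival of HCT116 colon cancer cells in the luminescence readout, no numeric limit stated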); conditions: at 20 µM (top of the series)
# [6] = reduced SW480 viability measured with CellTiter-Glo, NPC library, primary (AID 1117343;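 active = compounds that lower viability of the colon cancer cells in the luminescence readout, with no numeric limit stated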); conditions: CellTiter-Glo luminescence; at 20 µM (top of the series)
# [7] = NPC library primary testing for decreased DLD-1 cell viability via CellTiter-Glo (AID 1117346;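 active = compounds that lower survival of DLD-1 colon cancer cells in the luminescence readout, no cutoff given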); conditions: DLD-1 viability, CellTiter-Glo luminescence; at 20 µM (top of the series)
# [8] = molecular target: 6-phosphogluconate dehydrogenase, decarboxylating (Homo sapiens) (UniProt P52209); test: inhibition of human phosphogluconate dehydrogenase – biochemical, recombinant enzyme, NADPH absorbance, primary screen (AID 1159550;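 active = at least 20% inhibition of 6-phosphogluconate dehydrogenase activity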); conditions: recombinant 6PGD, NADPH absorbance 341 nm; at 10 µM; stronger effect = higher value
# [9] = EMT-state selective cytotoxicity in co-culture – imaging, PC-3E GFP, TEM4-18 mCherry, primary screen (AID 1345086;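 active = compounds killing one labelled cell type while sparing the other, by normalised counts and ratio limits, not self-fluorescent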;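 as to all read-outs here: cells exposed to compound for 72 h before imaging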;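 as to red/green cell ratio (normalised): normalised mesenchymal count divided by normalised epithelial count so high means epithelial killing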); conditions: PC-3E GFP / TEM4-18 mCherry co-culture, imaging cell counts, at 1 µM; for red/green cell ratio (normalised): actives lie on both sides, counts scaled to control wells, 1 = unselective
# [10] = measured here: epithelial PC-3E GFP cell survival
# [11] = measured here: mesenchymal TEM4-18 mCherry cell survival
# Chain of 6-phosphogluconate dehydrogenase, decarboxylating (Homo sapiens) (P52209 whole entry, looked up): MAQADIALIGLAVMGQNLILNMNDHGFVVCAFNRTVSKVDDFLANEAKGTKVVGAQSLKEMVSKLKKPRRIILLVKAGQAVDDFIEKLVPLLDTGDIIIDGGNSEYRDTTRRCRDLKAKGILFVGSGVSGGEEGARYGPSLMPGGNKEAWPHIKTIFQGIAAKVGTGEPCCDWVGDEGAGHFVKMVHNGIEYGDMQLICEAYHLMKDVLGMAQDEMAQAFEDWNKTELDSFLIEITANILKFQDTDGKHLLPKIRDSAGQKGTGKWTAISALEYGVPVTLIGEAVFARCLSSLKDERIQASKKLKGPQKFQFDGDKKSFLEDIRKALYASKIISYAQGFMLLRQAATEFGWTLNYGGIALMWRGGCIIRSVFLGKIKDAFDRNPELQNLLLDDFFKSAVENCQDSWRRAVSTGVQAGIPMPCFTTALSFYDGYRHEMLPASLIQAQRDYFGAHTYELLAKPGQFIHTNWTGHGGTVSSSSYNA
SMILES,insulin secretion stimulation [1],viability decrease [2],tube area decrease [3],GLP1 secretion stimulation [4],inhibition of viability [5],viability decrease (inhibition) [6],viability decrease (inhibition) [7],inhibition [8],red/green cell ratio (normalised) [9],"normalised cell number [9, 10]","normalised cell number [9, 11]"
Cc1cc(C)nc(NS(=O)(=O)c2ccc(N)cc2)n1,0.4% (inactive),-0.3% (inactive),-24.8% (inactive),1.6% (inactive),-12.6% (inactive),35.5% (inactive),6.75% (inactive),1.62% (inactive),1.29 (inactive),1.02,1.31
CN(C)C(=O)Oc1cccc([N+](C)(C)C)c1,-0.9% (inactive),10% (inactive),-12.9% (active),1.3% (inactive),2.9% (inactive),-16.1% (inactive),-5.8% (inactive),-2.26% (inactive),1.18 (inactive),0.88,1.04
OC(CCN1CCCCC1)(c1ccccc1)c1ccccc1,60.4% (active),12.2% (inactive),1.5% (inactive),3.3% (inactive),23.9% (inactive),27% (inactive),2.1% (inactive),12.5% (inactive),0.87 (inactive),1.06,0.92
N[C@@H](CCC(=O)N[C@@H](CS)C(=O)NCC(=O)O)C(=O)O,-0.3% (inactive),-46.1% (inactive),16.9% (inactive),-3.8% (inactive),5.53% (inactive),8.1% (inactive),-4.3% (inactive),0.532% (inactive),1.12 (inactive),0.76,0.85
CCC(=O)c1c(O)cc(O)cc1O,3.7% (inactive),-16.4% (inactive),4.6% (inactive),-2% (inactive),21.1% (inactive),21.5% (inactive),2.4% (inactive),8.94% (inactive),0.9 (inactive),1.06,0.96
O=C(O)c1ccccc1O,-0.3% (inactive),7.5% (inactive),5.9% (inactive),6% (inactive),10.8% (inactive),-3.3% (inactive),-1.7% (inactive),1.06% (inactive),1.29 (inactive),0.92,1.19
Cc1ccc(C(=O)c2ccc(CC(=O)O)n2C)cc1,0.4% (inactive),-13.7% (inactive),-2.5% (inactive),3.1% (inactive),-3.2% (inactive),-14.3% (inactive),4.3% (inactive),9.71% (inactive),0.9 (inactive),1.11,1
CC(C(=O)O)c1ccc2c(c1)[nH]c1ccc(Cl)cc12 (centres undefined),0.1% (inactive),6.1% (inactive),17.9% (inactive),4.6% (inactive),1.67% (inactive),36% (inactive),14.1% (inactive),-6.34% (inactive),1.13 (inactive),1.37,1.54
CCCCc1nc(Cl)c(CO)n1Cc1ccc(-c2ccccc2-c2nn[nH]n2)cc1,0.1% (inactive),-41.3% (inactive),11.8% (inactive),1.1% (inactive),-10.5% (inactive),28.5% (inactive),-22.4% (inactive),-22.5% (inactive),1.09 (inactive),1.34,1.46
CCCCC1C(=O)N(c2ccccc2)N(c2ccc(O)cc2)C1=O (centres undefined),-0.2% (inactive),6.7% (inactive),50.3% (active),12.4% (inactive),57.7% (active),124% (active),101% (active),-5.96% (inactive),1.01 (inactive),1.07,1.08
CCN(CC)CCNC(=O)c1cc(Br)c(N)cc1OC,-0.6% (inactive),-24.9% (inactive),15.9% (inactive),0.5% (inactive),-0.17% (inactive),-9.9% (inactive),-34.1% (inactive),12.4% (inactive),0.92 (inactive),0.97,0.89
CCCCCN(CCCCC)C(=O)C(CCC(=O)O)NC(=O)c1ccc(Cl)c(Cl)c1 (centres undefined),2.8% (inactive),-12.2% (inactive),4.7% (inactive),6.6% (inactive),4.6% (inactive),40.9% (inactive),38.9% (inactive),2.64% (inactive),0.82 (inactive),1.1,0.9
O=C(CCCN1CCN(c2ccccn2)CC1)c1ccc(F)cc1,7.45% (inactive),31.5% (inactive),-12.3% (inactive),-0.3% (inactive),51% (active),11.4% (inactive),20.2% (inactive),1.29% (inactive),1.1 (inactive),1.11,1.22
CC(=O)Oc1ccc(C(c2ccc(OC(C)=O)cc2)c2ccccn2)cc1,2.65% (inactive),41.4% (inactive),15.6% (inactive),5.8% (inactive),67.8% (active),-6% (inactive),53.5% (active),4.53% (inactive),0.85 (inactive),1.24,1.06
CC(C)(C)CC(C)(C)c1ccc(O)c(Cc2ccc(Cl)cc2Cl)c1,4.4% (active),99.3% (active),108% (active),117% (active),100% (active),120% (active),102% (active),-15.2% (inactive),0.81 (inactive),1.02,0.82
O=C(O)P(=O)(O)O,0.5% (inactive),-27.7% (inactive),0.7% (inactive),-0.4% (inactive),-5.05% (inactive),2.3% (inactive),-16.6% (inactive),-6.34% (inactive),0.82 (inactive),1.21,0.99
COc1ccc(C(=O)c2ccccc2)c(O)c1,-2.9% (inactive),-5.25% (inactive),6.3% (inactive),0.5% (inactive),14.4% (inactive),3.3% (inactive),-0.05% (inactive),-7.36% (inactive),0.94 (inactive),1.15,1.08
O=C(O)c1cc(=O)c2ccccc2o1,-2.1% (inactive),-1.35% (inactive),-2.1% (inactive),3.7% (inactive),-9.2% (inactive),6.8% (inactive),1.75% (inactive),-2.11% (inactive),0.88 (inactive),0.88,0.78
CCN(CC)C(=O)N1CCN(C)CC1,-1.8% (inactive),-3.6% (inactive),-3.8% (inactive),4.4% (inactive),5.3% (inactive),53.1% (active),-2.05% (inactive),10.8% (inactive),1.18 (inactive),1.2,1.42
Cn1c(=O)c2c(ncn2CCO)n(C)c1=O,1.4% (inactive),15.8% (inactive),-12.3% (inactive),-0.6% (inactive),-8% (inactive),-1.2% (inactive),-21.2% (inactive),-5.12% (inactive),1.06 (inactive),0.95,1.01
CCCCCC(C)N (centres undefined),3.3% (inactive),11.8% (inactive),4.3% (inactive),0% (inactive),-3.73% (inactive),-37.6% (inactive),1.5% (inactive),-7.17% (inactive),1.26 (inactive),0.94,1.18
CC(CN(C)C)CN1c2ccccc2CCc2ccccc21 (centres undefined),2.4% (inactive),-139% (inactive),13.4% (inactive),4.5% (inactive),55.4% (active),136% (active),1.5% (inactive),13.6% (inactive),1.03 (inactive),1.32,1.36
C=CCSCC1Nc2cc(Cl)c(S(N)(=O)=O)cc2S(=O)(=O)N1 (centres undefined),-0.2% (inactive),-11% (inactive),-0.7% (inactive),0.1% (inactive),3.27% (inactive),-6.2% (inactive),1.8% (inactive),5.8% (inactive),1.09 (inactive),1.09,1.19
Cc1cc(=O)[nH]c(=S)[nH]1,-0.5% (inactive),0.65% (inactive),-25.4% (inactive),1.6% (inactive),-2.3% (inactive),11.6% (inactive),0.15% (inactive),-2.01% (inactive),0.93 (inactive),0.99,0.92
O=C1OC(c2ccc(O)cc2)(c2ccc(O)cc2)c2ccccc21,11.5% (inactive),31.1% (inactive),14.1% (inactive),11.8% (inactive),12% (inactive),80.7% (active),43.5% (inactive),-2.11% (inactive),1.12 (inactive),0.94,1.05
Cc1ccc(C(=O)C(C)CN2CCCCC2)cc1 (centres undefined),0.3% (inactive),-13.7% (inactive),-6.9% (inactive),4.8% (inactive),0.13% (inactive),2.3% (inactive),-3.8% (inactive),7.71% (inactive),1 (inactive),1,1
CCCCC1C(=O)N(c2ccccc2)N(c2ccccc2)C1=O,-1.7% (inactive),-11.7% (inactive),0.7% (inactive),-3.3% (inactive),9.25% (inactive),13.6% (inactive),-12.9% (inactive),1.47% (inactive),0.97 (inactive),1.22,1.19
O=C(O)c1cc(O)c(O)c(O)c1,-0.6% (inactive),44.8% (inactive),-2.4% (inactive),5.1% (inactive),1.3% (inactive),36.1% (inactive),39.5% (inactive),3.08% (inactive),0.96 (inactive),1.14,1.09
Nc1ccc(C(=O)Oc2ccccc2)c(O)c1,0.9% (inactive),-26.7% (inactive),4.5% (inactive),0.7% (inactive),3% (inactive),-17.2% (inactive),17.2% (inactive),-7.23% (inactive),1.06 (inactive),0.61,0.65

# Source: PubChem BioAssay
